Bioassay records deposited in PubChem by several laboratories.
Sampled rows, rich in hits. Any-hit rate of the full collection: about 1.6%.
PERK inh: block of dimerizer-induced PERK translation repression, primary screen, PERK inhibitor project, CHO PERK-DD cells, SEAP luminescence, HTS; CHO PERK-DD fusion, SEAP luminescence translation reporter; inhibition, % at 5.6 µM; 0.17% of 220,000 active; AID 1416, 2008;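 active = inhibition above the mean inhibition of all tested compounds plus 3 SD, set separately per screening campaign, cut at about 2.9% in these data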;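 note: PERK kinase domain activated by AP20187 dimerizer at 100 nM; 0% = DMSO with dimerizer and 100% = rapamycin at 8.4 µM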
Rce1 inhib: yeast Rce1p protease inhibitors, primary screen, biochemical, fluorescence, cell-free homogeneous; CAAX prenyl protease 2 (Saccharomyces cerevisiae (strain ATCC 204508 / S288c)), Q03530; yeast membranes, quenched prenylated peptide cleavage fluorescence; calls only; 0.27% of 290,000 active; AID 2563, 2010;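 active = fall in fluorescence gain of 50% or more versus controls, with final raw signal at or below 3038400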;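 note: plate controls were neutral control wells for no effect and wells lacking membranes for full effect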
Target sequence (Q03530 whole entry, looked up): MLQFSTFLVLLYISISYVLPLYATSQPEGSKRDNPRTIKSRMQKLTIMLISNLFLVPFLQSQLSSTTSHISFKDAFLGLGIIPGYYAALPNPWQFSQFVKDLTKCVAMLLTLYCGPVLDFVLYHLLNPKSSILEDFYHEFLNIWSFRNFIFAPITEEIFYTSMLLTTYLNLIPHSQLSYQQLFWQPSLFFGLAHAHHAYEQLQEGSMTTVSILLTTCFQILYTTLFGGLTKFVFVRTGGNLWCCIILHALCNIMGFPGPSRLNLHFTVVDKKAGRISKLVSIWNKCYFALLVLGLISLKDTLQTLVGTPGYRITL
V-ATPase pHluor: regulators of yeast V-ATPase proton pumping, primary screen, pHLuorin cytosolic pH fluorescence; S. cerevisiae; response, % at 10 µM; 0.37% of 350,000 active; AID 504577, 2011; in the data active = response mostly above about 7.3%, no sharp cut-off; inactive = mostly below about 5.4%; note: actives read high
NALP3 yeast inh: NALP3 inflammasome inhibitors in reconstituted yeast, primary screen, luminescence, uHTS; 0.39% of 330,000 active; inhibition, % at 10 µM; Yeast reconstituted NLRP3/ASC/caspase-1, beta-gal luminescence, 24 h;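 active = inhibition of 50% or more; inactive = inhibition below 50%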;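 note: plate controls were induced DMSO wells for no effect and uninduced yeast grown without galactose for full effect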
NALP1 inh: NALP1 inflammasome inhibitors in reconstituted yeast, colorimetric, S. cerevisiae, triplicate retest | AID 2071, 2009 | inhibition, % at 10 µM | 0.61% of 280,000 active | S. cerevisiae NALP1/ASC/caspase-1 growth, X-gal OD620, 72 h; in the data active = inhibition mostly above about 24%, no sharp cut-off; inactive = mostly below about 32%
CR mimetic SO: reduction of superoxide in aged yeast, primary screen, HTS | S. cerevisiae aged cells, superoxide DHE fluorescence; active compounds read low | superoxide response (% of plate mean), % at 10 µM | 0.18% of 330,000 active | AID 2690, 2010;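 active = superoxide response under a set limit, about three screen SD below normal, cut at about 65% in these data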;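 note: yeast aged for seven days with compound at 30 °C before DHE staining; 100% = average MFI of all compound-treated wells on the plate with controls excluded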
An asterisk follows results filed as active.

For Cc1ccc(S(=O)(=O)Nc2ccc(N(C)C)cc2)cc1 the results were PERK inh -1, Rce1 inhib inactive, V-ATPase pHluor 3, NALP3 yeast inh 30, NALP1 inh 16 and CR mimetic SO 99.
`Cc1ccc(-n2ncc(C(=O)Nc3cc(Cl)ccc3C)c2C2CCNCC2)cc1C` gave PERK inh 0, V-ATPase pHluor 32*, NALP3 yeast inh -2, NALP1 inh 25 and CR mimetic SO 120.
`CN(C)CCCN(C(=O)CCc1ccccc1)c1nc2ccc(Cl)cc2s1` gave PERK inh 0, Rce1 inhib inactive, V-ATPase pHluor -1, NALP3 yeast inh 26, NALP1 inh 64* and CR mimetic SO 109.
Screening O=C(COC(=O)/C=C/c1cccs1)Nc1nc(-c2ccccc2)cs1 returned PERK inh 1, Rce1 inhib inactive, V-ATPase pHluor -2, NALP3 yeast inh 0, NALP1 inh 63* and CR mimetic SO 99.
Cc1ccc(/C=N/NC(=O)CNC(=O)c2cccs2)o1 was read as PERK inh 2, Rce1 inhib inactive, V-ATPase pHluor 1, NALP3 yeast inh 3, NALP1 inh -5 and CR mimetic SO 106.
`CCCn1c(=O)c(C(=O)Nc2ncccc2C)c(O)c2ccccc21` gave PERK inh 1, Rce1 inhib inactive, V-ATPase pHluor -1, NALP3 yeast inh 10, NALP1 inh 33* and CR mimetic SO 94.
For O=C(CN1CCC(NC(=O)c2ccc(Br)cc2)CC1)NCc1cccs1 the results were PERK inh 1, Rce1 inhib active, V-ATPase pHluor 3, NALP3 yeast inh 16, NALP1 inh 14 and CR mimetic SO 96.
O=c1c(-c2ccccc2)c(O)c2ccccc2n1-c1ccccc1 was read as Rce1 inhib active, V-ATPase pHluor -2, NALP3 yeast inh 20, NALP1 inh 14 and CR mimetic SO 93.
c1cn2cc(CSC3CCCCC3)nc2s1 was read as PERK inh 0, Rce1 inhib inactive, V-ATPase pHluor 2, NALP3 yeast inh 27, NALP1 inh 36* and CR mimetic SO 97.
For C[C@@H](C(=O)NCc1ccccc1)N1C(=O)C2CC=CCC2C1=O (stereo partly specified) the results were PERK inh -1, Rce1 inhib inactive, V-ATPase pHluor -6, NALP3 yeast inh 8, NALP1 inh 36* and CR mimetic SO 111.
Screening COc1ccccc1C(=O)NCCC(=O)Nc1nc2ccccc2[nH]1 returned Rce1 inhib inactive, V-ATPase pHluor -2, NALP3 yeast inh 7 and CR mimetic SO 96.
For OCCN(CCO)c1cc2c3ccccc3ccc2c2ccccc12 the results were V-ATPase pHluor 1.
Screening Cc1csc2nc(=O)c3ccccc3n12 returned PERK inh 0, Rce1 inhib active, V-ATPase pHluor -1 and NALP1 inh 5.
COc1ccccc1C(=O)COC(=O)CN1C(=O)c2ccccc2C1=O was read as Rce1 inhib inactive, V-ATPase pHluor 0, NALP3 yeast inh 6, NALP1 inh 13 and CR mimetic SO 98.
For C=C(C)c1cccc(C(C)(C)NC(=O)N2CCN(C(=O)OCC)CC2)c1 the results were V-ATPase pHluor 0.
`NS(=O)(=O)c1ccc(Oc2ccc(S(N)(=O)=O)cc2)cc1` gave PERK inh 0, Rce1 inhib inactive, V-ATPase pHluor 1, NALP3 yeast inh 12, NALP1 inh -17 and CR mimetic SO 105.
`O=C(Cn1cnc2c(nnn2Cc2ccccc2F)c1=O)N1CCN(c2ccccc2)CC1` gave PERK inh -1, Rce1 inhib inactive, V-ATPase pHluor 4, NALP3 yeast inh 14, NALP1 inh 7 and CR mimetic SO 128.
For S=C1NCC(c2ccccc2)S1 (stereo unspecified) the results were V-ATPase pHluor 1.
CCOC(=O)C(=O)NNc1ccc(Cl)cc1 was read as PERK inh 0, Rce1 inhib inactive, V-ATPase pHluor 2, NALP3 yeast inh 27, NALP1 inh 50* and CR mimetic SO 113.
Cc1ccc(-c2nnc(Nc3ccc(C(=O)N(C)C)cc3)c3ccccc23)cc1S(=O)(=O)NC(C)(C)CO was read as PERK inh 1, Rce1 inhib inactive, V-ATPase pHluor -4, NALP3 yeast inh -18, NALP1 inh -6 and CR mimetic SO 102.
Screening CCOc1ccc(NC(=O)CN2C(=O)NC(CCc3ccccc3)C2=O)cc1OCC (stereo unspecified) returned V-ATPase pHluor 6, NALP3 yeast inh 11 and CR mimetic SO 88.
`Cc1ccc(N2CC(C(=O)Nc3cc(C)on3)CC2=O)cc1` (stereo unspecified) gave PERK inh 2.9*, Rce1 inhib inactive, V-ATPase pHluor -4, NALP3 yeast inh 19, NALP1 inh 16 and CR mimetic SO 111.
For Cc1ccc(-n2c(Cc3cccn3C)nnc2SCC(=O)N2CCN(c3ccccc3)CC2)cc1 the results were PERK inh -1, Rce1 inhib inactive, V-ATPase pHluor 20*, NALP3 yeast inh -12, NALP1 inh -4 and CR mimetic SO 94.
Screening CN(C)CCN(C(=O)/C=C/c1cccs1)c1nc2c(F)cc(F)cc2s1 returned PERK inh 0, Rce1 inhib inactive, V-ATPase pHluor -5, NALP3 yeast inh 31, NALP1 inh 59* and CR mimetic SO 100.
For CCCCCCCCCOC(=O)C(CC(=O)O)N1CCOCC1 (stereo unspecified) the results were PERK inh -1, Rce1 inhib inactive, V-ATPase pHluor -1, NALP3 yeast inh 20, NALP1 inh 45* and CR mimetic SO 105.
`CN(C)c1ccnc(Oc2ccc(Cl)cc2)c1C#N` gave PERK inh -1, Rce1 inhib inactive, V-ATPase pHluor -4, NALP3 yeast inh 35, NALP1 inh 16* and CR mimetic SO 92.
For Nc1ccc2nc(SCC(=O)N3CCOCC3)sc2c1 the results were PERK inh -1, Rce1 inhib inactive, V-ATPase pHluor 4, NALP3 yeast inh 14, NALP1 inh 40* and CR mimetic SO 114.
COc1cccc(C(=O)O/N=C(\N)Cc2ccc(Cl)cc2)c1 was read as PERK inh 2, Rce1 inhib inactive, V-ATPase pHluor -1, NALP3 yeast inh 17, NALP1 inh 77* and CR mimetic SO 102.
Screening COc1ccc(NC(=O)CSc2nc(N)c3cc4c(nc3n2)CC(C)(C)OC4)cc1 returned PERK inh 3.2*, Rce1 inhib inactive, V-ATPase pHluor -1, NALP3 yeast inh 9 and CR mimetic SO 91.
